Source: PubChem (National Center for Advancing Translational Sciences (NCATS))
TGFb inhibitor: inhibitors of TGF-b signaling | AID 588855 | HepG2 CAGA-GFP TGF-b/SMAD3 reporter, GFP fluorescence, 18 h; TGF-beta stimulated, 500 pg/mL final | Potency, µM (doses to about 46.1 µM), actives largely listed as inhibitors | 1.2% of 410,000 active; note: nearly all actives have a fitted effect of over 65% in size
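First, reporter cells (HEPG2 CAGA-GFP) rested 2 h at 37 degrees C. Next, compounds were pinned in and TGF-beta added to 500 pg/mL final. After 18 h, GFP was imaged per cell and summed per well.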
ATXN2 expr inh: ATXN2 expression inhibition; Potency, µM (top dose mostly 57 µM), usual class: inhibitors; HEK-293 ATXN2-luciferase reporter, luminescence, 24 h; 0.72% of 360,000 active; note: nearly all actives have a fitted effect of over 55% in size
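qHTS (up to 57 uM final) was run with 24 h compound exposure of reporter cells at 37 °C. Each well was multiplexed: SteadyGlo luminescence measured ATXN2-luciferase expression after a fluorogenic Gly-Phe-AFC viability readout (25 uM final).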
HTT ATP protect: Huntington cell model cytoprotection by ATP luminescence | Potency, µM (top dose mostly 56.4 µM), usual class: activators | PC12 HTT-Q103 induced, cytoprotection, ATP luminescence, 40 h | 0.14% of 230,000 active; note: nearly all actives have a fitted effect of over 45% in size
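Cells were plated at 1500 per well in phenol red-free DMEM with 5% equine and 5% calf serum. Tebufenozide (100 nM final) and compounds were added, then ATPlite reagent, and luminescence was read.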
ATXN viability: viability counter-screen for ATXN expression inhibitors; S2 cells (HEK-293 line with an ATXN2-luciferase reporter) viability, CellTiter-Fluor protease fluorescence, 24 h; Potency, µM (titrated, usually from 56.7 µM), usual class: cytotoxic; 0.49% of 400,000 active; note: nearly all actives have a fitted effect of over 40% in size
HttQ103 aggreg: inhibitors of mutant huntingtin aggregate formation in PC12 cells | 1.1% of 220,000 active | Potency, µM (highest dose often 46.1 µM), most hits filed as inhibitors | PC12 HttQ103-GFP aggregates, Acumen cytometry, 40 h; note: nearly all actives have a fitted effect of over 60% in size
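PC12 cells with ecdysone-inducible HTT exon1 Q103-GFP, induced by 100 nM tebufenozide, given compounds in a concentration series. GFP aggregates (1–25 um, 6 SD above background) counted in lysates by laser-scanning cytometry, 488 nm excitation.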
HepG2 tox: kills HepG2 cells in TGF-b inhibitor counter-screen. Potency, µM (top dose mostly 46.1 µM), hits mostly cytotoxic. 0.76% of 410,000 active. AID 588856. HepG2 CAGA-GFP viability, ATP luminescence, 18 h
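CellTiter-Glo luminescence gave cytotoxicity after 18 hours at 37 degrees C. The cells were HepG2 CAGA-GFP in 1% FBS DMEM, stimulated with 500 pg/mL TGF-beta after compound addition. %Activity was normalised to no-cell wells (complete cell-killing) and DMSO (no toxicity), and curves were fitted and classified.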
Hits are given with their value; . = inactive; ? = inconclusive; / = not tested or not shown; ! = not active in a repeat; [ ] = another dose, or the depositor's remark. Sampled rows, rich in hits. Any-hit rate of the full collection: about 2.8%. Calls come from the whole dose curve; as a rule, active = well fitted curve in the direction sought with a large enough effect; inconclusive = small, poorly fitted or top-dose-only effect, or another doubt; inactive = no such curve, though single readings can be large; an effect the other way counts as inactive or inconclusive.

SMILES | TGFb inhibitor | ATXN2 expr inh | HTT ATP protect | ATXN viability | HttQ103 aggreg | HepG2 tox
O=C1C=CC2(O[C@H](c3ccccc3)[C@@H](c3ccccc3)O2)[C@H](Sc2ccccc2O)C1 | 2.82µM | 3.98µM | / | / | / | .
CCn1c2ccccc2c2cc(/C=C(/C#N)C(N)=S)ccc21 | 4µM | 3.5µM | / | ? | / | .
O=C(CN1C2=NCCN2c2ccccc21)c1ccc(Br)cc1 | ? | . | .[10 µM] | . | . | .
CCc1cccc(C)c1NC(=O)c1cc(C)oc1C | . | . | .[0.074 µM] | . | 1.26µM | .
CC1(C)CC[C@]2(C(=O)n3ccnc3)CC[C@]3(C)[C@H](C(=O)C=C4[C@@]5(C)C=C(C#N)C(=O)C(C)(C)[C@@H]5CC[C@]43C)[C@@H]2C1 | ? | 3.4µM | / | 3.8µM | / | .
O=C1/C(=C/c2ccccn2)COc2ccccc21 | . | . | . | . | . | .
CCN(CC)CCOc1ccc(Nc2ncc3cc(-c4c(Cl)cccc4Cl)c(=O)n(C)c3n2)cc1 | / | 1.7µM | / | / | / | /
CS(=O)(=O)c1ccc(C(=O)OCC(=O)Nc2cccnc2Cl)cc1[N+](=O)[O-] | ? | . | / | . | / | .
COc1ccc(CNC(=O)c2cnn(-c3ncc4c(n3)-c3ccccc3CC4)c2C)cc1OC | / | / | / | . | / | /
N#CCSc1nnc(-c2sc3ccccc3c2Cl)o1 | . | . | .[10 µM] | . | ? | .
NC(=O)c1sc2nc(N3CCOCC3)c3c(c2c1N)CCCC3 | . | . | . | . | .[9.22 µM] | .
CC(C)Cc1ccc(S(=O)(=O)N2CCN(Cc3noc(CCC(=O)N4CCCCC4)n3)CC2)cc1 | 11µM | / | / | / | / | .
CS(=O)(=O)c1ccc(C(=O)OCC(=O)Nc2ccc(OC(F)(F)F)cc2)cc1[N+](=O)[O-] | ? | / | / | / | / | .
C[C@H](CC[C@@H]1OC1(C)C)C1CC[C@H]2[C@@H]3CC=C4C[C@@H](O)CC[C@]4(C)[C@H]3CC[C@]12C (stereo partly drawn) | / | / | . | / | / | /
Cc1ccc2c(C(=O)CNc3nccs3)c[nH]c2c1 | . | / | / | / | / | .
CC(NC(=O)OCc1ccccc1)C(=O)N1CC(O)CC1C(=O)O (stereo not drawn) | . | . | 0.1µM | . | / | .
CCSc1nnc(NC(=O)CSc2nc3c(c(=O)n2CC)SC(C)C3)s1 (stereo not drawn) | . | . | . | ? | 13µM | .
CN(C)c1ccc(C=c2c3ccccc3n3c2cc(-c2ccccc2)[n+]3C)cc1 | ? | ? | / | 6µM | / | 7.9µM
Cc1ccc(S(=O)(=O)Nc2c(C)cc([N+](=O)[O-])cc2C)cc1 | . | . | / | . | / | .
C=CCn1c(SCC(=O)c2[nH]c(C)c(C(=O)OCC)c2C)nc2scc(-c3ccc(OC)c(OC)c3)c2c1=O | ? | 28µM | .[10 µM] | / | . | .
Cn1c(=O)[nH]c(=O)c2c1nc([N+](=O)[O-])n2Cc1ccccc1 | 5µM | ? | .[10 µM] | 6µM | ? | 5µM
O=[N+]([O-])c1ccc(/C=C/c2cc(Cl)nc3ccccc23)cc1 | . | / | / | / | / | .
CCCCN(CCCC)S(=O)(=O)c1ccc(NC(=O)c2cccs2)cc1 | ? | . | .[10 µM] | . | 13µM | .
NC(N)=N/N=C/c1ccc(Cl)c(Cl)c1 | ? | ? | .[10 µM] | . | .[9.22 µM] | 13µM
Cc1ccc(C)c(CN2CCC(CNC(=O)Nc3ccc(Br)cc3F)CC2)c1 | ? | 20µM! | / | ? | / | .
SMILES | TGFb inhibitor | ATXN2 expr inh | HTT ATP protect | ATXN viability | HttQ103 aggreg | HepG2 tox
Cc1cccc(-c2nnc3sc(-c4ccccc4C)nn23)c1 | . | . | .[0.074 µM] | . | 11µM | 13µM
COc1ccc([C@H]2C[C@H](n3cc(-c4ccc(F)cc4)nn3)[C@@H](O)CN2Cc2cccs2)cc1 | . | . | / | . | / | .
CN1CCN(CCNC(=O)c2cnn(-c3cccc(Cl)c3)c2C2CCN(C(=O)OC(C)(C)C)CC2)CC1 | . | / | / | / | / | .
CC(C)Cn1c([N+](=O)[O-])nc2c1c(=O)[nH]c(=O)n2C | ? | ? | .[10 µM] | / | .[9.22 µM] | 11µM
CCOC(=O)c1cc(C)n(CC2CCC(C(=O)Nc3ccccc3OC)CC2)c1C (stereo not drawn) | 11µM | / | / | / | / | .
CN(C)C(=O)c1ccc2c(c1[N+](=O)[O-])C(=O)c1ccccc1C2=O | 10µM | . | .[10 µM] | . | . | .
CC(C)N(C(=O)[C@H]1CC(CC(=O)NCCC2=CCCCC2)C(=O)N2CCc3c([nH]c4ccccc34)[C@]12C)C(C)C (stereo partly drawn) | ? | ? | / | 40µM | / | .
N#CC(=C1Nc2ccccc2S1)c1ccnc(OCc2ccc(CN3CCOCC3)cc2)n1 | / | 0.014µM | / | / | / | /
CCc1ccc2oc(-c3ccc(C)c(NC(=O)COc4ccc(Cl)cc4)c3)nc2c1 | . | / | / | / | / | .
COc1ccc(C(=O)N(Cc2ccco2)Cc2cccs2)cc1 | . | / | / | / | / | .
O=C(CCCN1C(=O)/C(=C/c2cccc(Br)c2)SC1=S)Nc1ccccn1 | . | 10µM | .[10 µM] | ? | ? | .
COc1cc(/C=C2\SC(=S)N(NC(=O)c3cccnc3)C2=O)ccc1O | . | / | .[10 µM] | 32µM | .[9.22 µM] | .
Cc1ccc(NC2=C/C(=N/S(=O)(=O)c3cccs3)c3ccccc3C2=O)cc1 | ? | 7.9µM | / | 7.9µM | 3.5µM | 4µM
CC1CCCO1 (stereo not drawn) | / | / | . | / | / | /
c1ccc(C2[C@H]3CN(Cc4cccnc4)[C@H](c4ccccc4)C34CC2(c2cccnc2)C4)cc1 (stereo partly drawn) | 14µM | . | . | ? | .[9.22 µM] | .
Cc1ccn2c(Cc3ccccc3)c(-c3ccc(Br)cc3)nc2c1 | . | . | / | 14µM | / | .
O=[N+]([O-])c1cc2nc(O)c(O)nc2cc1[N+](=O)[O-] | / | / | . | / | / | /
O=[N+]([O-])c1cc(S(=O)(=O)NCCN2CCOCC2)ccc1Sc1nnnn1-c1ccccc1 | ? | . | .[10 µM] | ? | 4.5µM | .
Cc1cc2ccccc2c[n+]1C1CCCCC1 | ? | / | / | / | / | .
O=C(CC1N=C2c3ccccc3N=C(SCC(=O)Nc3ccc(F)cc3)N2C1=O)NCc1ccc2c(c1)OCO2 (stereo not drawn) | ? | . | / | ? | / | .
CC(C)(C(=O)NCC(F)(F)C(F)(F)F)C(=O)N[C@@H]1C(=O)Nc2ccccc2-c2ccccc21 | / | . | / | / | / | /
Cc1cccnc1C(c1ccc(F)cc1)N(C)C(=O)C1CCN(CCOc2ccc(Cl)cc2Cl)CC1 (stereo not drawn) | ? | 32µM | / | 28µM | / | .
CC(C)c1cc(-c2n[nH]c(=O)n2-c2ccc3c(ccn3C)c2)c(O)cc1O | / | 0.077µM | / | / | / | /
Cc1cc2nc(-c3ccc(SCC(=O)N4CCOCC4)nc3)[nH]c2cc1C | . | . | . | . | . | .
CCOc1ccc(NCC(=O)c2ccc(C)cc2)cc1 | . | . | . | . | 11.2µM | .
CC(=O)Oc1ccc2c(C)cc(=O)[nH]c2c1 | . | . | . | . | . | .
COc1cc(-c2cnc3ccccc3c2)cc2c1OCCN(C(=O)CCn1nc(C)cc1C)C2 | / | / | / | . | / | /
CN(C)CCNc1oc(COc2ccc(-c3ccccc3)cc2)nc1C#N | ? | ? | . | ? | . | 11µM
